Data as given in PubChem BioAssay (NCATS).
Inconclusive results are not listed. Unmarked numbers belong to inactive results. Active and inactive are the calls of the source. Calls come from the whole dose curve; as a rule, active = well fitted curve in the direction sought with a large enough effect; inconclusive = small, poorly fitted or top-dose-only effect, or another doubt; inactive = no such curve, though single readings can be large; an effect the other way counts as inactive or inconclusive.
Potency is the fitted concentration of half-maximal effect.

System: not listed separately
Assay: qHTS of pediatric cancer cell lines to identify multiple opportunities for drug repurposing: Confirmatory screen for Rh18 cells (AID 1347125); note: nearly all actives have a fitted effect of over 55% in size; for activity change, negative = cytotoxic: % is set by controls: 0 for no effect and ±100 for the full control effect
Conditions: Rh18 rhabdomyosarcoma cells, viability; series mostly up to 45.9 µM; activity change, negative = cytotoxic: at the top concentration
Procedure, shortened: (§1)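 Cells (500-1,000/well) rested 5 h, then received compounds for 48 h; metabolically active cells were measured by CellTiter-Glo luminescence. Final concentrations spanned up to 46 µM (MIPE, 11-point) or 0.59 nM-46 µM (NPC, 8-point) in primary screens, 11-point in follow-ups.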
In the case of `Nc1nc(N)c2nc(-c3ccccc3)c(N)nc2n1`, the “activity change, negative = cytotoxic” value is reported as 3.06%. For `CN1C[C@H](C(=O)N[C@]2(C)O[C@@]3(O)[C@@H]4CCCN4C(=O)[C@H](Cc4ccccc4)N3C2=O)C[C@@H]2c3cccc4[nH]cc(c34)C[C@H]21`, the “activity change, negative = cytotoxic” value was 2.52%. For `C[n+]1cc2c3c(ccc2c2ccc4cc5c(cc4c21)OCO5)OCO3`, the Potency was 1.62 µM (active). For `CN/C(=C\[N+](=O)[O-])NCCSCc1ccc(CN(C)C)o1`, the “activity change, negative = cytotoxic” value was 1.77%. For `C[C@]12CC[C@@H]3c4ccc(O)cc4C[C@@H](CCCCCCCCCS(=O)CCCC(F)(F)C(F)(F)F)[C@H]3[C@@H]1CC[C@@H]2O` (some centres undefined), the “activity change, negative = cytotoxic” value was -19.4%. With `C[C@]12C=CC(=O)C=C1CC[C@H]1[C@@H]3C[C@@H](O)[C@](O)(C(=O)CO)[C@@]3(C)C[C@H](O)[C@@]12F` the Potency was 9.27 µM (active). `NCCCNCCSP(=O)(O)O` showed an activity change, negative = cytotoxic of 1.32% [at 9.58 µM].

System: not listed separately
Assay: qHTS of pediatric cancer cell lines to identify multiple opportunities for drug repurposing: Confirmatory screen for Rh30 cells (AID 1347126); note: nearly all actives have a fitted effect of over 55% in size; for activity change, negative = cytotoxic: % is set by controls: 0 for no effect and ±100 for the full control effect
Conditions: Rh30 rhabdomyosarcoma cell viability; series mostly up to 45.9 µM; activity change, negative = cytotoxic: at the top concentration
Procedure, shortened: as §1
For `Nc1nc(N)c2nc(-c3ccccc3)c(N)nc2n1`, the “activity change, negative = cytotoxic” value was -26.3%. In the case of `CN1C[C@H](C(=O)N[C@]2(C)O[C@@]3(O)[C@@H]4CCCN4C(=O)[C@H](Cc4ccccc4)N3C2=O)C[C@@H]2c3cccc4[nH]cc(c34)C[C@H]21`, the “activity change, negative = cytotoxic” value is reported as -5.48%. For `CN/C(=C\[N+](=O)[O-])NCCSCc1ccc(CN(C)C)o1`, the Potency was 0.185 µM (active). With `C[C@]12CC[C@@H]3c4ccc(O)cc4C[C@@H](CCCCCCCCCS(=O)CCCC(F)(F)C(F)(F)F)[C@H]3[C@@H]1CC[C@@H]2O` (some centres undefined) the “activity change, negative = cytotoxic” value was -18.7%. With `C[C@]12C=CC(=O)C=C1CC[C@H]1[C@@H]3C[C@@H](O)[C@](O)(C(=O)CO)[C@@]3(C)C[C@H](O)[C@@]12F` the Potency was 7.37 µM (active). For `NCCCNCCSP(=O)(O)O`, the activity change, negative = cytotoxic was -18.1% [at 9.47 µM].

System: not listed separately
Assay: qHTS of pediatric cancer cell lines to identify multiple opportunities for drug repurposing: Confirmatory screen for Saos-2 cells (AID 1347127); note: nearly all actives have a fitted effect of over 60% in size;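 for activity change, negative = cytotoxic: plate controls were DMSO for no effect and bortezomib for full effect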
Conditions: Saos-2 osteosarcoma cell viability; series mostly up to 45.9 µM; activity change, negative = cytotoxic: at the top concentration
Procedure, shortened: as §1
For `Nc1nc(N)c2nc(-c3ccccc3)c(N)nc2n1`, the “activity change, negative = cytotoxic” value was -11.4%. With `CN1C[C@H](C(=O)N[C@]2(C)O[C@@]3(O)[C@@H]4CCCN4C(=O)[C@H](Cc4ccccc4)N3C2=O)C[C@@H]2c3cccc4[nH]cc(c34)C[C@H]21` the “activity change, negative = cytotoxic” value was 9.38%. In the case of `C[n+]1cc2c3c(ccc2c2ccc4cc5c(cc4c21)OCO5)OCO3`, the Potency is reported as 1.29 µM (active). In the case of `CN/C(=C\[N+](=O)[O-])NCCSCc1ccc(CN(C)C)o1`, the “outcome” value is reported as “inactive”. With `C[C@]12CC[C@@H]3c4ccc(O)cc4C[C@@H](CCCCCCCCCS(=O)CCCC(F)(F)C(F)(F)F)[C@H]3[C@@H]1CC[C@@H]2O` (some centres undefined) the “activity change, negative = cytotoxic” value was -19.7%. In the case of `C[C@]12C=CC(=O)C=C1CC[C@H]1[C@@H]3C[C@@H](O)[C@](O)(C(=O)CO)[C@@]3(C)C[C@H](O)[C@@]12F`, the Potency is reported as 9.27 µM (active). For `NCCCNCCSP(=O)(O)O`, the activity change, negative = cytotoxic was -1.29% [at 9.58 µM].

System: not listed separately
Assay: qHTS of pediatric cancer cell lines to identify multiple opportunities for drug repurposing: Confirmatory screen for OHS-50 cells (AID 1347128);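 note: compound exposure lasted 48 h at 37 degrees C; nearly all actives have a fitted effect of over 55% in size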; for activity change, negative = cytotoxic: % is set by controls: 0 for no effect and ±100 for the full control effect
Conditions: OHS-50 osteosarcoma cells viability; series mostly up to 45.9 µM; activity change, negative = cytotoxic: at the top concentration
Procedure, shortened: as §1
In the case of `CN1C[C@H](C(=O)N[C@]2(C)O[C@@]3(O)[C@@H]4CCCN4C(=O)[C@H](Cc4ccccc4)N3C2=O)C[C@@H]2c3cccc4[nH]cc(c34)C[C@H]21`, the “activity change, negative = cytotoxic” value is reported as -11%. In the case of `C[n+]1cc2c3c(ccc2c2ccc4cc5c(cc4c21)OCO5)OCO3`, the Potency is reported as 2.57 µM (active). With `CN/C(=C\[N+](=O)[O-])NCCSCc1ccc(CN(C)C)o1` the “activity change, negative = cytotoxic” value was 3.86%. With `C[C@]12CC[C@@H]3c4ccc(O)cc4C[C@@H](CCCCCCCCCS(=O)CCCC(F)(F)C(F)(F)F)[C@H]3[C@@H]1CC[C@@H]2O` (some centres undefined) the “activity change, negative = cytotoxic” value was -23.3%. For `NCCCNCCSP(=O)(O)O`, the activity change, negative = cytotoxic was 0.588% [at 9.58 µM].

System: not listed separately
Assay: qHTS of pediatric cancer cell lines to identify multiple opportunities for drug repurposing: Confirmatory screen for SK-N-SH cells (AID 1347129);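 note: cells exposed to compound for 48 h before viability read; nearly all actives have a fitted effect of over 60% in size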;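 for activity change, negative = cytotoxic: plate controls were DMSO for no effect and bortezomib control for full effect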
Conditions: SK-N-SH neuroblastoma cell viability; series mostly up to 46.1 µM; activity change, negative = cytotoxic: at the top concentration
Procedure, shortened: as §1
For `Nc1nc(N)c2nc(-c3ccccc3)c(N)nc2n1`, the “activity change, negative = cytotoxic” value was -4.13%. In the case of `C[n+]1cc2c3c(ccc2c2ccc4cc5c(cc4c21)OCO5)OCO3`, the Potency is reported as 1.44 µM (active). For `CN/C(=C\[N+](=O)[O-])NCCSCc1ccc(CN(C)C)o1`, the “activity change, negative = cytotoxic” value was 1.91%. In the case of `C[C@]12CC[C@@H]3c4ccc(O)cc4C[C@@H](CCCCCCCCCS(=O)CCCC(F)(F)C(F)(F)F)[C@H]3[C@@H]1CC[C@@H]2O` (some centres undefined), the “activity change, negative = cytotoxic” value is reported as 8.54%. For `C[C@]12C=CC(=O)C=C1CC[C@H]1[C@@H]3C[C@@H](O)[C@](O)(C(=O)CO)[C@@]3(C)C[C@H](O)[C@@]12F`, the “activity change, negative = cytotoxic” value was -13.4%. For `NCCCNCCSP(=O)(O)O`, the activity change, negative = cytotoxic was -2.99% [at 9.52 µM].

Molecular target: N-terminal Xaa-Pro-Lys N-methyltransferase 1 (Homo sapiens) (UniProt Q9BV86)
Sequence (Q9BV86 whole entry, looked up): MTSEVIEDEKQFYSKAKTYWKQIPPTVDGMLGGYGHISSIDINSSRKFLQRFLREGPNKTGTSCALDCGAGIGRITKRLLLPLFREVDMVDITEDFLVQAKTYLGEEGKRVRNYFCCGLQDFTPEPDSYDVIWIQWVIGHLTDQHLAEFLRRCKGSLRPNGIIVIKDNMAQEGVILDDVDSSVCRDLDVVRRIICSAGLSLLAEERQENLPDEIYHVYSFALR
Assay: qHTS Assay for Inhibitors of N-terminal methyltransferase 1 (NTMT1): LOPAC validation of the NTMT1 SAHH-coupled ThioGlo3 Assay (AID 1347143);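 note: SAH from peptide methylation measured as thiol fluorescence via SAHH coupling and ThioGlo3; nearly all actives have a fitted effect of over 70% in size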; for activity change, negative = inhibition: % is set by controls: 0 for no effect and ±100 for the full control effect
Conditions: recombinant NTMT1, SAHH-coupled ThioGlo3 fluorescence; series mostly up to 114 µM; activity change, negative = inhibition: at the top concentration
Procedure, shortened: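 NTMT1 125nM + cpds (various conc.), 1 min RT; add SAM 100uM/SAHH 10uM/ThioGlo3 15uM (addition mix). SAHH-coupled thiol detection, Ex340/Em450, t0 and 30 min RT; signal normalized to background. LOPAC 1280-cpd pilot.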
In the case of `OC(CCN1CCCCC1)(c1ccccc1)C1CCCCC1` (centres undefined), the “activity change, negative = inhibition” value is reported as -12.7%. For `CNCCC(Oc1ccccc1OC)c1ccccc1` (centres undefined), the “activity change, negative = inhibition” value was -11.8%. For `C[N+](C)(C)CCOC(N)=O`, the “activity change, negative = inhibition” value was -6.03%. For `CCN(Cc1ccncc1)C(=O)C(CO)c1ccccc1` (centres undefined), the “activity change, negative = inhibition” value was -9.29%. For `CC(C)(C)c1ccc(C(=O)CCCN2CCC(OC(c3ccccc3)c3ccccc3)CC2)cc1`, the “activity change, negative = inhibition” value was 14.7%. For `C[C@@H](O)[C@H]1C(=O)N2C(C(=O)O)=C(SCCN=CN)C[C@H]12`, the “activity change, negative = inhibition” value was 18.2%. With `O=C1NCN(c2ccccc2)C12CCN(CCCC(c1ccc(F)cc1)c1ccc(F)cc1)CC2` the “activity change, negative = inhibition” value was -15.9%. For `C[C@]12CCC(=O)C=C1CC[C@@H]1[C@@H]2C(=O)C[C@@]2(C)[C@H]1CC[C@]2(O)C(=O)CO`, the “activity change, negative = inhibition” value was -16.3%. With `CCOC(=O)c1cnc2c(cnn2CC)c1NN=C(C)C` the Potency was 56.2 µM (active). With `NC(=O)c1cn(Cc2c(F)cccc2F)nn1` the “activity change, negative = inhibition” value was -10.1%. In the case of `CC(=O)Nc1nnc(S(N)(=O)=O)s1`, the “activity change, negative = inhibition” value is reported as -17.2%. For `CN(C(=O)CCCOc1ccc2[nH]c(=O)ccc2c1)C1CCCCC1`, the Potency was 79.4 µM (active). With `CN1C[C@H](C(=O)N[C@]2(C)O[C@@]3(O)[C@@H]4CCCN4C(=O)[C@H](Cc4ccccc4)N3C2=O)C[C@@H]2c3cccc4[nH]cc(c34)C[C@H]21` the “activity change, negative = inhibition” value was -17.9%. In the case of `CC(C)COCC(CN(Cc1ccccc1)c1ccccc1)N1CCCC1` (centres undefined), the Potency is reported as 50.1 µM (active). With `COc1cc(Cc2cnc(N)nc2N)cc(OC)c1OC` the “activity change, negative = inhibition” value was -10.5%. In the case of `CCn1ccnc1CC1COc2ccccc2O1` (centres undefined), the “activity change, negative = inhibition” value is reported as -23.3%. In the case of `C=CCc1ccccc1OCC(O)CNC(C)C` (centres undefined), the “activity change, negative = inhibition” value is reported as -19%. For `O=C(O)CN(CCN(CC(=O)O)CC(=O)O)CCN(CC(=O)O)CC(=O)O`, the “activity change, negative = inhibition” value was -5.85%. In the case of `C[n+]1cc2c3c(ccc2c2ccc4cc5c(cc4c21)OCO5)OCO3`, the Potency is reported as 44.7 µM (active). For `CC(C)NNC(=O)c1ccncc1`, the “activity change, negative = inhibition” value was -25.9%. In the case of `COC(=O)C1=C(C)NC(C)=C(C(=O)OC(C)(C)CN(C)CCC(c2ccccc2)c2ccccc2)C1c1cccc([N+](=O)[O-])c1` (centres undefined), the “activity change, negative = inhibition” value is reported as -18.6%. In the case of `Cc1ccc(/C(=C\CN2CCCC2)c2ccccn2)cc1`, the “activity change, negative = inhibition” value is reported as -25%. For `C[C@]12CC[C@@H]3c4ccc(O)cc4C[C@@H](CCCCCCCCCS(=O)CCCC(F)(F)C(F)(F)F)[C@H]3[C@@H]1CC[C@@H]2O` (some centres undefined), the “activity change, negative = inhibition” value was 16.9%. For `CCCOc1ccccc1-c1nc2n[nH]nc2c(=O)[nH]1`, the “activity change, negative = inhibition” value was -18.9%. For `C[C@]12C=CC(=O)C=C1CC[C@H]1[C@@H]3C[C@@H](O)[C@](O)(C(=O)CO)[C@@]3(C)C[C@H](O)[C@@]12F`, the “activity change, negative = inhibition” value was -14.6%. For `CCOC(=O)C1=C(C)NC(C)=C(C(=O)OC)C1c1cccc(Cl)c1Cl` (centres undefined), the Potency was 56.2 µM (active). For `NCCCNCCSP(=O)(O)O`, the “activity change, negative = inhibition” value was -7.05%. For `COC(=O)[C@H]1[C@H]2C[C@@H]3c4[nH]c5cc(OC)ccc5c4CCN3C[C@H]2C[C@@H](OC(=O)c2cc(OC)c(OC)c(OC)c2)[C@@H]1OC`, the Potency was 56.2 µM (active). For `CC(=O)Oc1cc(C(C)C)c(OCCN(C)C)cc1C`, the “activity change, negative = inhibition” value was -11.9%. With `Cc1nc2c([nH]1)c(=O)n(C)c(=O)n2Cc1ccco1` the “activity change, negative = inhibition” value was -14.7%. In the case of `COCCc1ccc(OCC(O)CNC(C)C)cc1` (centres undefined), the “activity change, negative = inhibition” value is reported as -7.35%. For `c1cc(CN2CCCCC2)cc(OCCCNc2nc3ccccc3s2)c1`, the Potency was 22.4 µM (active). For `O=C(CCNNC(=O)c1ccncc1)NCc1ccccc1`, the “activity change, negative = inhibition” value was -13%.
